Calls of active or inactive are those of the source.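 How the source made its calls: active means neuropeptide S receptor blocker with IC50 at or below 10 µM; inconclusive means IC50 above 10 µM but below 20 µM; inactive means IC50 of 20 µM or more.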
Molecular target: Neuropeptide S receptor (Homo sapiens) (UniProt Q6W5P4)
Test: qHTS for Antagonists of the Neuropeptide S Receptor: SAR in ERK
Settings: CHO-NPSR cells, NPS-induced pERK1/2 HTRF
From the text: Neuropeptide S receptor (NPSR), previously known as GPR154, is a recently de-orphanized G protein coupled receptor. Its endogenous ligand is the 20 amino acids peptide Neuropeptide S (NPS). […] NPS and its receptor are found in various tissues. Specifically they are highly expressed in brain areas that have been implicated in modulation of arousal, stress and anxiety. Central administration of NPS in mice produces an unusual profile of activity by inducing wakefulness and arousal, while at the same time suppressing anxiety. Therefore, NPSR may represent a novel drug target for the treatment of sleep and anxiety disorders. To identify NPSR antagonists, we developed a cell-based assay with transfected NPS receptor. NPS can stimulate the production of cAMP as well as release intracellular calcium in Chinese hamster ovary cells stably expressing NPS receptor. This change in intracellular calcium can be detected using a calcium indicator dye on a calcium imaging plate reader system (FDSS). […] Reinscheid et al. have demonstarted that the binding of NPS to NPSR activates the phosphorylation of the MAPK extracellular regulated kinase (ERK). Thus NPSR antagonists of ERK activation should reduce ERK phosphorlyation is a dose dependent manner NIH Chemical Genomics Center [NCGC] NIH Molecular Libraries Probe Production centers Network [MLPCN] MLPCN Grant: DA026210 Assay Submitter (PI): Heilig, Markus Alexander
Intracellular pERK1/2 levels were measured using a time-resolved fluorescence resonance energy transfer (TR-FRET) assay by a HTRF Cellul'erk kit (Cisbio, MA). The CHO cells overexpressing NPSR were seeded at 200 microL/well with 25,000 cells in white, tissue culture treated clear bottom 96-well plates (Greiner Bio-One, NC). Following overnight incubation at 37 masculineC with 5% CO2, the growth medium was replaced with 100 microL /well Opti-MEM medium (ATCC, VA) and incubated at 37 degrees C with 5% CO2 for an additional 4 hours. The compounds prepared in 100% DMSO were added to assay plates at 1 microL/well. The assay plates were incubated for 10 min at 37 degrees C with 5% CO2 and NPS solution (2 nM NPS peptide prepared in the Opti-MEM medium with 0.2 % BSA and 0.005 % Tweeen-20) was then added at 100 microL/well. After a 20 min incubation at 37 degrees C with 5% CO2, the media was aspirated and the place plates were placed on ice for 5 min followed by the addition of 50 microL/well of 1 cell lyses solution. The plates were then incubated at room temperature while gently rocking (for mixing) for 15 min. […] After overnight incubation at room temperature in the dark, the plates were measured using the EnVision plate reader similarly as that of cAMP assay.

Neuropeptide S receptor (Homo sapiens), sequence (Q6W5P4 whole entry, looked up): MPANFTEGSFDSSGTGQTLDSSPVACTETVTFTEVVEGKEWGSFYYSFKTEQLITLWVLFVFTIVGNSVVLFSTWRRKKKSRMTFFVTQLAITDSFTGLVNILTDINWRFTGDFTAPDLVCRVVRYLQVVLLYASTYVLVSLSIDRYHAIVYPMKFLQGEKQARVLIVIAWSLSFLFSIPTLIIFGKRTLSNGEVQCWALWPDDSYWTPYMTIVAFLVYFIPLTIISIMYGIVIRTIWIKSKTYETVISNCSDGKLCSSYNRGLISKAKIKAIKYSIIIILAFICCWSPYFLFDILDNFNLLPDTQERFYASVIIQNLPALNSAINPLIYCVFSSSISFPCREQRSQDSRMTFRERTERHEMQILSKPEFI

IC50, active:
O=C1OC(c2ccccc2)(c2ccccc2)N2CCN(C(=O)NCc3ccc(F)cc3)CC12 (centres undefined) 15.8 nM
Cc1c(P(=S)(c2ccccc2)c2ccccc2)[n+]2ccccc2n1C/C=C/c1ccccc1 9.3 nM
COc1ccc(C2c3c(ncn(CCN4CCOCC4)c3=N)Oc3ccc4ccccc4c32)cc1OC (centres undefined) 59.7 nM
CCC(C)(CCN1CCOCC1)N(Cc1cc2ccccc2n(C)c1=O)C(=O)C1CCCCC1 (centres undefined) 9 nM

From PubChem BioAssay AID624053 (National Center for Advancing Translational Sciences (NCATS), 2012)
